This is an account of results in PubChem BioAssay (Tox21).

Each structure is given as a SMILES string. Where “and” joins values, the source holds several entries; their conditions need not be identical. Identical values can stand only once. Records with an inconclusive call do not appear. The source holds several records for some structures; these can differ, active in one and inactive in another. Calls of active or inactive are those of the source. Unless noted, the call rests on the fitted dose curve; in most records, active means well fitted curve in the direction sought with a large enough effect in the repeat runs; inconclusive means weak or mixed curves; inactive means no such curve, though single readings can be large; an effect the other way counts as inactive or inconclusive.

The nature of experiment [1]: qHTS assay to identify small molecule agonists of the estrogen receptor alpha (ER-alpha) signaling pathway in the presence of an antagonist - cell viability counter screen (AID 1259386).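 Further: series mostly up to about 92 µM; cells exposed to compounds for 22 h at 37 °C before the viability read; nearly all actives have a fitted effect of over 30% in size.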 In short, it runs like this:
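Cell viability in VM7Luc4E2 cells (endogenous full-length ER-alpha) measured by CellTiter-Fluor fluorescence in the same wells as the luciferase screen. Cells pre-cultured 5 days in charcoal-stripped serum, then treated 22 h with compounds at 15 concentrations plus 10.0nM ICI-182,780.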

Experiment [2] addresses Progesterone receptor (Homo sapiens) (UniProt P06401). The experiment in a line: qHTS assay to identify small molecule agonists of the progesterone receptor (PR) signaling pathway (AID 1346784; calls by dose curve; further: nearly all actives have a fitted effect of over 30% in size; further: potency means the concentration at half of the fitted maximal effect). The method in brief:
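HEK 293T PR-UAS-bla reporter cells, 2% charcoal-stripped FBS; 6 hr settle at 37C/5% CO2, compound (DMSO) 16 hr, LiveBLAzer B/G FRET substrate 2 hr RT, fluorescence intensity read.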

Experiment [3] shares this target. The experiment in a line: qHTS assay to identify small molecule antagonists of the progesterone receptor (PR) signaling pathway (AID 1346795; active means well fitted inhibition curve with a large enough effect in the signal ratio in the repeat runs, not every such curve was filed as active; the % refers to the signal ratio; further: potency means the concentration at half of the fitted maximal effect). In short, it runs like this:
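Beta-lactamase reporter, HEK293T PR-UAS-bla line; 2% charcoal-stripped FBS; 6 hr pre-incubation, 37C/5% CO2. Compound + R5020 1 nM final, 16 hr. LiveBLAzer B/G FRET substrate, 2 hr RT; fluorescence intensity read.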

Experiment [4] can be described thus: qHTS assay to identify small molecule antagonists of the progesterone receptor (PR) signaling pathway - cell viability counter screen (AID 1346798). Further: nearly all actives have a fitted effect of over 50% in size. Further: potency means the concentration at half of the fitted maximal effect. On activity change, negative = cytotoxicity: series mostly up to about 92 µM. In short, it runs like this: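 Luminescence readout (CellTiter-Glo, 30 min, RT) of viability in PR-UAS-bla HEK293T cells exposed to compound and R5020 agonist for 16 hr at 37C, 5% CO2; run in the same wells as the beta-lactamase reporter read.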
On the technique in general: qHTS replaces the single test concentration by a dilution series.

Experiment [5] in a line: qHTS assay to identify small molecule agonists of the progesterone receptor (PR) signaling pathway - cell viability counter screen (AID 1346799; calls by dose curve; further: nearly all actives have a fitted effect of over 45% in size). The method in brief:
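HEK293T PR-UAS-bla, 3,000 cells/well, 2% charcoal-stripped FBS; 6 h settle, compound 16 h at 37C/5% CO2; LiveBLAzer 2 h RT, then CellTiter-Glo 30 min RT, luminescence read.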

A short description of experiment [6]: qHTS assay to identify small molecule agonists of the TGF-beta/Smad signaling pathway - cell viability counter screen (AID 1346829). Further: nearly all actives have a fitted effect of over 45% in size. Further: potency means the concentration at half of the fitted maximal effect. On activity change, negative = cytotoxicity: top concentration of the series differs between compounds. The method in brief:
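Cytotoxicity counter screen: CellTiter-Glo luminescence (30 min, room temperature) measured in the SBE-bla HEK 293T reporter wells after 5 hr compound treatment at 37 C and the 2 hr substrate step.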

Experiment [7] in a line: qHTS assay to identify small molecule agonists of the TGF-beta/Smad signaling pathway (AID 1346859; active means well fitted activation curve with a large enough effect in the signal ratio in the repeat runs, not every such curve was filed as active; the % refers to the signal ratio; further: series mostly up to about 77 µM). The method in brief:
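Read-out: fluorescence at 460 and 530 nm (405 nm excitation) after a 2 hr room-temperature incubation with beta-lactamase FRET substrate. SBE-bla HEK 293T cells had been treated with test compounds for 5 hr at 37 C.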

In experiment [8] the target is Thyrotropin-releasing hormone receptor (Homo sapiens) (UniProt P34981). The experiment in a line: qHTS assay to identify small molecule antagonists of the thyrotropin-releasing hormone receptor (TRHR) signaling pathway (AID 1346877; active means well fitted inhibition curve with a large enough effect in the repeat runs, not every such curve was filed as active; further: series mostly up to about 51 µM). The method in brief:
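TRHR-expressing HEK293 cells loaded with calcium dye for 2 h at 37 C; compounds pre-incubated 5 min at room temperature before TRH challenge at 1 nM final. Intracellular calcium fluorescence read kinetically for 3 min; 15 concentrations in triplicate.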

The target is the same in experiment [9]. The experiment is described as follows: qHTS assay to identify small molecule agonists of the thyrotropin-releasing hormone receptor (TRHR) signaling pathway (AID 1346891; calls by dose curve; further: series mostly up to about 58 µM). The method in brief: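 HEK293/TRHR cells, 1500 per well, 18 h 37 °C; Ca dye 2 h 37 °C; pin-tool compound addition (agonist mode); kinetic fluorescence 3 min, 1 s reads; 15 concentrations, triplicate.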

A short description of experiment [10]: qHTS assay to identify small molecule antagonists of the TGF-beta/Smad signaling pathway - cell viability counter screen (AID 1346824). Further: nearly all actives have a fitted effect of over 50% in size. The method in brief:
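SBE-bla HEK 293T cells, incubated overnight, then compound plus 0.25 ng/mL TGF-beta1 (stock added) for 5 hr at 37 C. Viability was read in the same wells by CellTiter-Glo luminescence after 30 min at room temperature.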
On the % scale 0 is the no-effect control and ±100 the full control effect.

Progesterone receptor (Homo sapiens), sequence (P06401 whole entry, looked up): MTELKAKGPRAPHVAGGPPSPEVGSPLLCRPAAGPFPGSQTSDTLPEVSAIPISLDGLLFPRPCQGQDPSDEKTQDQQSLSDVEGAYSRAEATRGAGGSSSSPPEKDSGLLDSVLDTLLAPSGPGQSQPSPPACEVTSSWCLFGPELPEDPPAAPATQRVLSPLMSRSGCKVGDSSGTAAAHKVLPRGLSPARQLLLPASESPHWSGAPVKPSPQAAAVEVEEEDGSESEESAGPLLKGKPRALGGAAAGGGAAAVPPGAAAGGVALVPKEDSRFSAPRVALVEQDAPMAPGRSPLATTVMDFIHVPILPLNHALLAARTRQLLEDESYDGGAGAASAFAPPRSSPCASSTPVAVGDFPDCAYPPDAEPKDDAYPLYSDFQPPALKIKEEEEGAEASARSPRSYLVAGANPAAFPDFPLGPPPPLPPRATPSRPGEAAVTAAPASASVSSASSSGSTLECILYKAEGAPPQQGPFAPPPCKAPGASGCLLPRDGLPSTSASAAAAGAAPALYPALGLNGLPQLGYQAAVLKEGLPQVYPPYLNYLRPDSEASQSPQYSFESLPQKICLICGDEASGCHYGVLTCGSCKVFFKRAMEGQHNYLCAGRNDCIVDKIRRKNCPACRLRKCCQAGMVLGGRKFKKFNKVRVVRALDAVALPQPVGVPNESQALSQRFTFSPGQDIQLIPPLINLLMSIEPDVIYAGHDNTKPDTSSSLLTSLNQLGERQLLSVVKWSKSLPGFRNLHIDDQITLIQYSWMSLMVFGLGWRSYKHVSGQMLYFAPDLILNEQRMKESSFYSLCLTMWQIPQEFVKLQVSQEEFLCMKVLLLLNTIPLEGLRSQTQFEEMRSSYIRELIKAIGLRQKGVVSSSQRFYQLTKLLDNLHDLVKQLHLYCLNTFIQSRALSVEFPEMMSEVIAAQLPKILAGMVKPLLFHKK
Thyrotropin-releasing hormone receptor (Homo sapiens), sequence (P34981 whole entry, looked up): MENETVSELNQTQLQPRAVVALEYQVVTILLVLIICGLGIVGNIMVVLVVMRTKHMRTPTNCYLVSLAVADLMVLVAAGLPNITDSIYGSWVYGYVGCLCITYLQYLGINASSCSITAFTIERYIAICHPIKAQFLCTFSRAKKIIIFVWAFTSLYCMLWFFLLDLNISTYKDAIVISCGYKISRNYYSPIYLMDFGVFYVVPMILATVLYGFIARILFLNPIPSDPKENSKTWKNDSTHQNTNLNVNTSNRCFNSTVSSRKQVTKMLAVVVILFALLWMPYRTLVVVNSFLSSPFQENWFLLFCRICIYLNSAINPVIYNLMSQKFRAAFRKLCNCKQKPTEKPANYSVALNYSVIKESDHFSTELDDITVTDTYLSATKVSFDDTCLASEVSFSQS

`CCCCON=O`: the Potency entry in [1], in [2], in [3], in experiment [4], in [5] and in [6] was “inactive” in each case. Also, the Potency result in experiment [8] and in [9] was “inactive” throughout. In experiment [7], the call was inactive.
Take `CCCCN(CCCC)C(=S)[S-].CCCCN(CCCC)C(=S)[S-].[Ni+2]`: the Potency entry in [1], in experiment [2], in experiment [3], in experiment [4], in experiment [5] and in [10] was “inactive” throughout. The Potency result in experiment [6] is “inactive”. For the same molecule, the result in experiment [7] was inactive.
Turning to `Oc1ccc2[nH]cc(CCCCN3CC=C(c4ccccc4)CC3)c2c1`, the Potency entry in experiment [1], in experiment [2], in experiment [3], in [4], in experiment [5] and in experiment [10] was “inactive” throughout. In addition, the Potency entry in experiment [6] was “inactive”. Besides, the call in [7] was inactive.
Turning to `O=C(O)CCCCCCNC1c2ccccc2CCc2ccccc21`, the Potency result in experiment [1], in experiment [2], in experiment [3], in experiment [4], in experiment [5] and in experiment [10] was “inactive” each time. For the same molecule, the Potency result in experiment [6] was “inactive”. Further, the molecule was classed as inactive in experiment [7].
For the molecule `CCCC[N+]1(C)CCCC1` (tested in a mixture with another compound), the Potency entry in experiment [1], in experiment [2], in [3], in [4], in [5] and in experiment [10] was “inactive” in each case. Moreover, the Potency result in experiment [6] is “inactive”. Also, in [7], the molecule was called inactive.
As to `O=P(Cl)(Cl)Cl`, the Potency entry in [1], in experiment [2], in [3], in [4], in [5] and in [10] was “inactive” in each case. Besides, the Potency result in experiment [6], in [8] and in [9] was “inactive” each time. For the same molecule, in [7], the result was inactive.
In the case of `CN1[C@@H]2CC[C@H]1CC(O)C2` (some centres undefined), the Potency entry in experiment [1], in experiment [2], in [3], in experiment [4], in [5] and in experiment [10] was “inactive” throughout. Further, the Potency result in experiment [6], in [8] and in experiment [9] was “inactive” each time. Also, in experiment [7], the molecule was called inactive.
For `CCOC(=O)CCN(SN(C)C(=O)Oc1cccc2c1OC(C)(C)C2)C(C)C`, the Potency entry in experiment [1], in [2], in experiment [3], in [4], in experiment [5] and in [6] was “inactive” throughout. Moreover, in experiment [7], the result was inactive.
For the molecule `CC(Cc1ccc(O)cc1)NCC(O)c1cc(O)cc(O)c1` (centres undefined), the Potency entry in experiment [1], in experiment [2], in experiment [3], in [4], in experiment [5] and in experiment [10] was “inactive” throughout. For the same molecule, the Potency entry in experiment [6], in experiment [8] and in [9] was “inactive” throughout. The call in [7] was inactive.
As to `CC1CN1` (centres undefined), the Potency result in [1], in [2], in [3], in experiment [4], in experiment [5] and in [10] was “inactive” each time. In addition, the Potency entry in experiment [6] is “inactive”. In addition, in [7], the molecule was called inactive.
Turning to `S=C=NCCc1ccccc1`, the Potency result in [1], in experiment [2], in [10] and in [6] was “inactive” in each case. Also, the values for the Potency in experiment [3] and in experiment [4] were 19.4 µM (active) and 21.7 µM (active), respectively. The outcome in [7] was inactive.
Regarding `COCCC#N`, the Potency entry in [1], in [2], in experiment [3], in [4], in [5] and in experiment [10] was “inactive” throughout. Moreover, the Potency result in experiment [6] is “inactive”. In addition, in experiment [7], the result was inactive.
Turning to `ClC1=C(Cl)[C@]2(Cl)[C@H]3[C@H]([C@@H]4C=C[C@H]3C4)[C@@]1(Cl)C2(Cl)Cl`, the Potency result in experiment [1], in experiment [2], in experiment [4], in experiment [5], in [8] and in [9] was “inactive” in each case. Moreover, the Potency in experiment [3] is 21.7 µM (active); in experiment [6], “inactive and 49 µM (active)”. Besides, in [7], the molecule was called inactive.
As to `CCC1(CC)C(=O)N=C(O)NC1=O`, the Potency entry in [1], in experiment [2], in [3], in [4], in [5] and in [6] was “inactive” throughout. Besides, the Potency entry in experiment [8] and in experiment [9] was “inactive” in each case. Also, the molecule was classed as inactive in experiment [7].
Consider `CN/C(=N\[N+](=O)[O-])NCc1cnc(Cl)s1`, for which the Potency result in [1], in [2], in experiment [3], in experiment [4], in experiment [5] and in experiment [10] was “inactive” each time. Moreover, the Potency entry in [6] is “inactive”. Also, in experiment [7], the result was inactive.
Turning to `O=C(Cl)c1ccccc1F`, the Potency entry in experiment [1], in experiment [2], in experiment [3], in experiment [4], in experiment [5] and in experiment [6] was “inactive” in each case.
On to `CC(=O)[O-].CC(=O)[O-].CC(=O)[O-].[Sb+3]`, for which the activity change, negative = cytotoxicity is -1.24% [at 3.27 µM] (inactive) in experiment [1], 10.2% [at 3.27 µM] (inactive) in experiment [4] and 2.52% [at 2.72 µM] (inactive) in [6]. Also, the activation in experiment [2] is 3.93% [at 3.27 µM] (inactive); in [7], -3.71% [at 2.72 µM] (inactive). The activity change, negative = inhibition in experiment [3] is -5.92% [at 3.27 µM] (inactive). For the same molecule, the viability change, negative = cytotoxic in experiment [10] is -1.18% [at 2.72 µM] (inactive).
`CC(=O)O.CC(=O)O.CC(=O)O.CC(=O)O.CC(=O)O.CC(=O)O.CC(=O)O.O.O.[Cr].[Cr].[Cr]`: the Potency entry in experiment [1], in [2], in experiment [3], in [4], in [5] and in experiment [6] was “inactive” throughout. Also, the call in experiment [7] was inactive.
On to `CC1CCCC1`, for which the Potency result in experiment [1], in experiment [3], in experiment [4], in experiment [5], in experiment [10] and in experiment [6] was “inactive” each time. Also, the Potency result in experiment [8] and in [9] was “inactive” throughout. In [2], the Potency was 53.6 µM (active).
With `COc1c2c(cc3c1OCO3)CCN(C)C2`, the Potency entry in experiment [1], in experiment [2], in [3], in experiment [4], in [5] and in [6] was “inactive” throughout. The Potency result in [8] and in experiment [9] was “inactive” in each case. The call in experiment [7] was inactive.
Consider `CCCCc1ccccc1`, for which the Potency entry in [1], in experiment [2], in experiment [3], in experiment [4], in [5] and in experiment [10] was “inactive” each time. The Potency result in experiment [6] was “inactive”. The call in experiment [7] was inactive.
Take `Brc1cccc(-c2ccccc2)c1`: the Potency result in [1], in experiment [2], in experiment [3], in experiment [4], in experiment [5] and in experiment [10] was “inactive” throughout. The Potency entry in experiment [6], in experiment [8] and in experiment [9] was “inactive” in each case. Also, the molecule was called inactive in experiment [7].
Turning to `O=[N+]([O-])c1ccc(Cl)c(Cl)c1Cl`, the Potency entry in experiment [1], in experiment [2], in [3], in experiment [4], in experiment [5] and in [6] was “inactive” in each case. In addition, the Potency result in [8] and in [9] was “inactive” throughout. Besides, the molecule was called inactive in experiment [7].
In the case of `CCCCN(CCCC)C(=S)S`, the Potency result in experiment [1], in experiment [2], in experiment [3], in [4], in experiment [10] and in experiment [6] was “inactive” throughout. In addition, the outcome in experiment [7] was inactive.
